Assay in all cases: universal protein binding microarray (PBM); transcription factors of Arabidopsis thaliana; high values mean tight binding
Details in all cases: protein: recombinant; tags: GST; chain copies: 2; dsDNA, one strand shown

Assay [1] addresses T1, GST-ANAC092(1-176) (Arabidopsis thaliana, UniProt Q9FKA0 1-176).
T1 sequence: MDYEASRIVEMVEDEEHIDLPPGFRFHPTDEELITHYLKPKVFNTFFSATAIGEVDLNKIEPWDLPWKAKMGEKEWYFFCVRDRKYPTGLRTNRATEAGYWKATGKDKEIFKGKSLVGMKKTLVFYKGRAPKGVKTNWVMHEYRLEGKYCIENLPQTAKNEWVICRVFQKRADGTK
In a few lines: (§1)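 Cells were induced to make GST-tagged NAC-domain, full-length or DNA-binding-domain proteins, and zinc acetate was added for zinc-finger proteins. These proteins were purified on glutathione–Sepharose 4B, quantified by A280 or anti-GST western blot, and applied in duplicate at 200 to 500 nM final to custom all-10-mer Agilent 4 × 180K arrays that primer extension had made double-stranded. Binding is given as the normalised enrichment score (E-score) for scored gapped and ungapped 8-mers.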

Assay [2] concerns the target T2, GST-ANAC019 NAC domain (Arabidopsis thaliana, UniProt Q9C932 14-162).
T2 sequence: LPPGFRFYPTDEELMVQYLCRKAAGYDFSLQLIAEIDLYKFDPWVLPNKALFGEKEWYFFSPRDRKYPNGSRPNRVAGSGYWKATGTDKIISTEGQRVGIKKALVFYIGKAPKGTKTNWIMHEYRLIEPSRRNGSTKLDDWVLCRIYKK
In a few lines: as §1

Assay [3] concerns the target T3, GST-ANAC055(1-171) (Arabidopsis thaliana, UniProt Q9LDY8 1-171).
T3 sequence: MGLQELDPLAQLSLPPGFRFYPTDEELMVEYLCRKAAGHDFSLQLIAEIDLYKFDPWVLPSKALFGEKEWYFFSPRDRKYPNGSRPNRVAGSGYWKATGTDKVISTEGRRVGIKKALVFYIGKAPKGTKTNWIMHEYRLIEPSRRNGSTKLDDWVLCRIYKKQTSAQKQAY
The method, boiled down:
as §1

In assay [4] the target is T4, GST-ATAF1 NAC domain (Arabidopsis thaliana, UniProt Q39013 7-158).
T4 sequence: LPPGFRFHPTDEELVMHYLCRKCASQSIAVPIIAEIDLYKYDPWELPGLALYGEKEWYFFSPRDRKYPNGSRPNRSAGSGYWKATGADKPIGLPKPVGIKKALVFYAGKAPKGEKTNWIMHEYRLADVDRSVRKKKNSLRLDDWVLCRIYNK
The method, boiled down:
as §1

The target in assay [5] is T5, GST-ANAC092(1-285) full length (Arabidopsis thaliana, UniProt Q9FKA0 1-285).
T5 sequence: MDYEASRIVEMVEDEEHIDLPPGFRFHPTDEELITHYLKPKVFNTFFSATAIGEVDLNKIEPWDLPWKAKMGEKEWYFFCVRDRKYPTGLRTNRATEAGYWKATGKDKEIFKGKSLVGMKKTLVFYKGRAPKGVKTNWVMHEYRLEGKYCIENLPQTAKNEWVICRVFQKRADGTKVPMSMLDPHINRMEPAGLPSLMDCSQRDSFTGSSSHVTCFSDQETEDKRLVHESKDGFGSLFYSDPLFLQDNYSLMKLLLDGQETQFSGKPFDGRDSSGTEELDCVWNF
The method, boiled down:
as §1

Assay [6] deals with T6, GST-NAP(1-166) (Arabidopsis thaliana, UniProt O49255 1-166).
T6 sequence: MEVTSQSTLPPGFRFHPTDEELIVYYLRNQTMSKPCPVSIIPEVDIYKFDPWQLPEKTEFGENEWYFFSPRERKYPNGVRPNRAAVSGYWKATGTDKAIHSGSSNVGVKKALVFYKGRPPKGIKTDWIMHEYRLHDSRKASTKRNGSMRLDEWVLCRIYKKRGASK
The method, boiled down:
as §1

Assay [7] addresses T7, GST-NST2(1-184) (Arabidopsis thaliana, UniProt Q9M274 1-184).
T7 sequence: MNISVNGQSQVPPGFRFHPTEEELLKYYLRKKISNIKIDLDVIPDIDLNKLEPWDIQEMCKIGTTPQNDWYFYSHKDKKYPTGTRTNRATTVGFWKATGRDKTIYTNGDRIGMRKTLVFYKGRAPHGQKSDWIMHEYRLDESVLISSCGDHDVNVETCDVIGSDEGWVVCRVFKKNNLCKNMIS
The method, boiled down:
as §1

Assay [8] deals with T8, GST-SND1(1-203) (Arabidopsis thaliana, UniProt Q9LPI7 1-203).
T8 sequence: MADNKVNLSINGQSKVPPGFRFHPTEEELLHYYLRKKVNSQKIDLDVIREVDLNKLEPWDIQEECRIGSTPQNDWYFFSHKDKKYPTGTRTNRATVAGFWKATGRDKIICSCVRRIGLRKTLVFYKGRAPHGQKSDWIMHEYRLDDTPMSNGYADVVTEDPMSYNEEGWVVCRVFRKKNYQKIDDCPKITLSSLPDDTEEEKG
In a few lines:
as §1

The target in assay [9] is T9, GST-VND3 NAC domain (Arabidopsis thaliana, UniProt Q9FH59 12-162).
T9 sequence: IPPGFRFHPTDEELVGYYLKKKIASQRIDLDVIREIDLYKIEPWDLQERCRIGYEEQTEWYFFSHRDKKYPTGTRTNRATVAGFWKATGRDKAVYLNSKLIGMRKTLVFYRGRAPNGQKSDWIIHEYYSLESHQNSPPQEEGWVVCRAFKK
The method, boiled down: as §1

For assay [10], the target named is T10, GST-VND7 NAC domain (Arabidopsis thaliana, UniProt Q9C8W9 9-158).
T10 sequence: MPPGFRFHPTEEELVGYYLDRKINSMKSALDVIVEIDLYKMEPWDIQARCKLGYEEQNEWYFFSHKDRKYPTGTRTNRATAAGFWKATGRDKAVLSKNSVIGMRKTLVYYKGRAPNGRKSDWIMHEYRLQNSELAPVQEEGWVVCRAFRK
In a few lines: as §1

The target in assay [11] is GST-NTL6(1-168) (Arabidopsis thaliana, UniProt Q9SCK6 1-168). In a few lines: as §1
Chain of GST-NTL6(1-168) (Q9SCK6 1-168): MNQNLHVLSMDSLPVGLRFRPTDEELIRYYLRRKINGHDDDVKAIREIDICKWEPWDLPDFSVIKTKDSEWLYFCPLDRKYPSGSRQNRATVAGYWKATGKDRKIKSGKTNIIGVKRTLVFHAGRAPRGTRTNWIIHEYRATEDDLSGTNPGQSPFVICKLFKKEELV
The target in assay [12] is T11, GST-NTL8 NAC domain (Arabidopsis thaliana, UniProt Q9XIN7 14-156).
T11 sequence: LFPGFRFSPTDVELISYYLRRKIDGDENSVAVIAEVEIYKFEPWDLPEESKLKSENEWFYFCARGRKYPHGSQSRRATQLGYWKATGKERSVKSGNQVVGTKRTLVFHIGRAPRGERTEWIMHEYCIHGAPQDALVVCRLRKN
The method, boiled down: as §1

From article PMC4081100, “A DNA-binding-site landscape and regulatory network analysis for NAC transcription factors in Arabidopsis thaliana” come the findings set out here.

In the case of ATTACGCA, the binding signal was found to be 0.35 E-score in assay [1]; 0.168 E-score in assay [2]; 0.276 E-score in assay [3]; 0.206 E-score in [4]; 0.37 E-score in [5]; 0.282 E-score in assay [6]. In addition, the binding signal was found to be 0.292 E-score in assay [7], 0.431 E-score in assay [8], 0.265 E-score in [9] and 0.253 E-score in [10].

For the sequence CGACACGC, the binding signal in assay [1] is 0.316 E-score; in [2] it was 0.246 E-score; in [3], 0.131 E-score; in assay [4], 0.188 E-score; in assay [5] it was 0.403 E-score; in assay [6], 0.194 E-score. The binding signal in [8] was 0.134 E-score; in assay [9], 0.138 E-score; in assay [10], 0.198 E-score.

Turning to ACGCCAAC, the binding signal was determined as 0.404 E-score in assay [1]; 0.116 E-score in assay [2]; 0.175 E-score in assay [3]; 0.159 E-score in [4]; 0.436 E-score in assay [5]; 0.0544 E-score in assay [6]. Moreover, the binding signal in [7] was found to be 0.227 E-score; in assay [8] it was 0.379 E-score; in [9], 0.0688 E-score; in assay [10], 0.118 E-score.

In the case of ACGGCAAC, the binding signal in assay [1] was 0.401 E-score; in [2], 0.386 E-score; in assay [3] it was 0.375 E-score; in assay [4], 0.288 E-score; in assay [5] it was 0.42 E-score; in assay [6], 0.264 E-score. Besides, the binding signal in [7] was found to be 0.264 E-score; in assay [8], 0.246 E-score; in assay [9], 0.326 E-score; in [10] it was 0.331 E-score.

Regarding ACCTTAAC, the binding signal in assay [1] was 0.126 E-score; in assay [11], 0.415 E-score; in assay [3] it was 0.156 E-score; in assay [4], 0.155 E-score; in assay [5] it was 0.147 E-score; in [7], 0.154 E-score. In addition, the binding signal was found to be 0.16 E-score in assay [12], 0.13 E-score in [8], 0.156 E-score in assay [9] and 0.077 E-score in assay [10].

On to GTACGCCA, for which the binding signal in [1] is 0.379 E-score; in assay [2], 0.139 E-score; in assay [3] it was 0.153 E-score; in assay [4] it was 0.121 E-score; in [5] it was 0.45 E-score; in assay [6], 0.0526 E-score. For the same sequence, the binding signal in assay [7] was found to be 0.225 E-score; in assay [8], 0.398 E-score; in assay [9], 0.07 E-score; in assay [10], 0.114 E-score.

Regarding ACGTCACC, the binding signal in assay [1] was determined as 0.452 E-score; in assay [2], 0.308 E-score; in assay [3] it was 0.32 E-score; in assay [4], 0.311 E-score; in assay [5], 0.463 E-score; in assay [6], 0.356 E-score. Also, the binding signal in [7] turned out to be 0.237 E-score; in assay [8], 0.408 E-score; in assay [9], 0.239 E-score; in assay [10], 0.28 E-score.

As to CACGGCAC, the binding signal in [1] came out at 0.462 E-score; in [2] it was 0.484 E-score; in assay [3], 0.484 E-score; in assay [4], 0.432 E-score; in assay [5], 0.474 E-score; in assay [6], 0.478 E-score. In addition, the binding signal was 0.292 E-score in [7], 0.203 E-score in assay [8], 0.458 E-score in assay [9] and 0.485 E-score in assay [10].

On to CACGGCAG, for which the binding signal in [1] was found to be 0.39 E-score; in assay [2], 0.457 E-score; in assay [3] it was 0.403 E-score; in assay [4] it was 0.307 E-score; in assay [5], 0.426 E-score; in [6], 0.227 E-score. The binding signal amounted to 0.0722 E-score in assay [7], 0.11 E-score in assay [8], 0.412 E-score in assay [9] and 0.384 E-score in assay [10].

For AACACGGA, the binding signal in assay [1] was 0.298 E-score; in [2], 0.413 E-score; in assay [3], 0.397 E-score; in assay [4], 0.299 E-score; in assay [5], 0.274 E-score; in [6] it was 0.268 E-score. Moreover, the binding signal in [7] was found to be 0.173 E-score; in [8], 0.0986 E-score; in assay [9], 0.319 E-score; in assay [10], 0.362 E-score.

With AAAGCAAC, the binding signal in [1] came to 0.268 E-score; in assay [11], 0.0839 E-score; in assay [3], 0.0548 E-score; in assay [5] it was 0.373 E-score; in assay [7], 0.277 E-score; in assay [12] it was 0.0929 E-score. The binding signal in assay [8] was 0.401 E-score; in assay [9], 0.0501 E-score; in [10], 0.145 E-score.

As for ACACGCGA, the binding signal stood at 0.461 E-score in [1]; 0.125 E-score in [11]; 0.478 E-score in assay [5]; 0.147 E-score in [6]; 0.212 E-score in assay [7]; 0.309 E-score in assay [8]. Besides, the results for the binding signal in assay [9] and in assay [10] were 0.0551 E-score and 0.124 E-score, respectively.

For CTACACGC, the binding signal stood at 0.361 E-score in [1]; 0.11 E-score in [2]; 0.0947 E-score in assay [3]; 0.186 E-score in assay [4]; 0.425 E-score in assay [5]; 0.192 E-score in [6]. Besides, the binding signal in assay [7] came to 0.235 E-score; in [8], 0.307 E-score; in assay [9] it was 0.147 E-score; in assay [10], 0.0812 E-score.

As to TCACGGAA, the binding signal in [1] was found to be 0.363 E-score; in assay [2] it was 0.465 E-score; in assay [3], 0.432 E-score; in assay [4] it was 0.332 E-score; in assay [5] it was 0.381 E-score; in assay [6], 0.383 E-score. Besides, the binding signal came out at 0.219 E-score in [8], 0.381 E-score in [9] and 0.436 E-score in [10].

As to GTTACGCA, the binding signal came to 0.338 E-score in [1]; 0.301 E-score in assay [2]; 0.189 E-score in [3]; 0.2 E-score in [4]; 0.363 E-score in assay [5]; 0.263 E-score in assay [6]. In addition, the binding signal in [7] came out at 0.219 E-score; in assay [8], 0.422 E-score; in assay [9] it was 0.317 E-score; in assay [10] it was 0.215 E-score.

Consider ACGGCACG, for which the binding signal was 0.34 E-score in assay [1]; 0.291 E-score in assay [2]; 0.34 E-score in assay [3]; 0.286 E-score in assay [4]; 0.404 E-score in assay [5]; 0.324 E-score in [6]. In addition, the binding signal came out at 0.133 E-score in [7], 0.0651 E-score in [8], 0.217 E-score in assay [9] and 0.233 E-score in assay [10].
